The campaign covered roughly 16,000 compounds. About 4,000 (25%) were called active. Inconclusive results (about 26%) are left out. A selection follows. A number with no mark means an inactive call. Calls come from the whole dose curve; as a rule, active = well fitted curve in the direction sought with a large enough effect; inconclusive = small, poorly fitted or top-dose-only effect, or effect the other way; inactive = no such curve, though single readings can be large or run the other way.
What follows are compounds tested against Cytochrome P450 2C9 (Homo sapiens) (UniProt P11712) (assay: Cytochrome panel assay with activity outcomes). Details: recombinant CYP, pro-luciferin dealkylation, luminescence, p450-cyp2c9; series mostly up to 57.1 µM; activity, negative = inhibition: at the top concentration.
Sequence of Cytochrome P450 2C9 (Homo sapiens) (P11712 whole entry, looked up): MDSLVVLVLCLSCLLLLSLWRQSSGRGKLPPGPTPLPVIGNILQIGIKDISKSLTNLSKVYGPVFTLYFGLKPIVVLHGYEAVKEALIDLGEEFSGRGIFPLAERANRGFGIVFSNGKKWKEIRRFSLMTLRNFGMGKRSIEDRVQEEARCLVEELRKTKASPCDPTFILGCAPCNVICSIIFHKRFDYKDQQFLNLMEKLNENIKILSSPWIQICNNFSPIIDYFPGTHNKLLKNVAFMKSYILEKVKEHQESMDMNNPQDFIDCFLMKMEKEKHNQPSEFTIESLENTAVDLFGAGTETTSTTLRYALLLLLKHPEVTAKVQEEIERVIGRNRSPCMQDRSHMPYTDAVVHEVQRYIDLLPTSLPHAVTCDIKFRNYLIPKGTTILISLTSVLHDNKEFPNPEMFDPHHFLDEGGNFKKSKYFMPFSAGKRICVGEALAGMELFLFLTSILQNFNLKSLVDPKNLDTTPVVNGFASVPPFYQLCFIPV
In the case of `Fc1ccc(Nc2ccnc(-c3ccoc3)n2)cc1`, the activity, negative = inhibition is reported as 9.66% [at 2.29 µM]. For `CC(O)(P(=O)(O)O)P(=O)(O)O`, the activity, negative = inhibition was -5.54% [at 25.6 µM]. For `COC(=O)c1ccc(Oc2cc(C)nc(-n3nc(C)cc3C)n2)cc1`, the AC50 was 25.1 µM (active). In the case of `COCCNc1nc(SCc2ccccc2)nc2sc3c(c12)CCC3`, the AC50 is reported as 3.16 µM (active). `Cc1cc2c(=O)[nH]c(N)nc2nc1C` was tested, and the activity, negative = inhibition was 0.234% [at 11.4 µM]. `CCCCc1c2ccccc2nc2[nH]c3ccccc3c12` was tested, and the “activity, negative = inhibition” value was -11.5%. With `CO[C@H]1COC(=O)C/C=C\[C@H](C)[C@@H](OC)COC(=O)[C@H](Cc2ccccc2)NC(=O)C/C=C\[C@@H]1C` the activity, negative = inhibition was -2.12% [at 11.4 µM]. With `CN(Cc1ccco1)c1ncncc1-c1ccccc1C(F)(F)F` the “activity, negative = inhibition” value was -7.74% [at 2.29 µM]. In the case of `C1COC(NC(C2CC2)C2CC2)=N1`, the “activity, negative = inhibition” value is reported as -5.58%. For `COc1ccc(-c2nc(-c3ccccc3)c(-c3cc([N+](=O)[O-])ccc3C)[nH]2)cc1O`, the AC50 was 10 µM (active). In the case of `CCNc1ncc2nc(-c3cccs3)c(=O)n(Cc3cccc(OC)c3)c2n1`, the “activity, negative = inhibition” value is reported as -11%. For `O=C(Nc1ccc([N+](=O)[O-])cc1Cl)c1cc(Cl)ccc1O`, the AC50 was 0.631 µM (active). `Cc1cccc(-n2nc([N+](=O)[O-])c(=NCc3cccnc3)n2O)c1` was tested, and the AC50 was 10 µM (active). In the case of `C/C(=C\C(=O)c1ccc(Cl)cc1)NCc1ccc2c(c1)OCO2`, the AC50 is reported as 7.94 µM (active). For `CNc1nc(-c2cccc(C#N)c2)nc2ccccc12`, the “activity, negative = inhibition” value was -18.8% [at 2.29 µM]. `COc1ccc2c(c1)c(CC(=O)O)c(C)n2C(=O)c1ccccc1` was tested, and the AC50 was 10 µM (active). In the case of `COc1ccccc1-c1nc(NCCN2CCOCC2)c2ccccc2n1`, the activity, negative = inhibition is reported as 14% [at 2.29 µM]. `COCCNc1ccnc(-c2ccccc2CN(C)C)n1` showed an activity, negative = inhibition of 0.0079% [at 2.29 µM]. `CCCN[C@@H](C)C(=O)Nc1c(C)csc1C(=O)OC` was tested, and the AC50 was “inactive”. `CCCCCCCCCCCCCCCCCCc1ccc(C(=O)/C=C\C(=O)O)cc1` was tested, and the “activity, negative = inhibition” value was -7.99%. For `CCOC(=O)c1c(NC(=S)NC(=O)c2cnn(CC)c2)sc2c1CCC(C)C2` (configuration not stated), the AC50 was 5.01 µM (active). With `Cc1c(CC(C)(C)C(=O)O)n(Cc2ccc(Cl)cc2)c2ccc(F)cc12` the “activity, negative = inhibition” value was 35.9%. With `CCC(C)C(NC(=O)OCc1ccccc1)C(=O)OCN1C(=O)c2ccccc2C1=O` (configuration not stated) the AC50 was 12.6 µM (active). With `COc1ccc2nc(NC(C)=O)sc2c1` the “activity, negative = inhibition” value was -21.8%. In the case of `COC(=O)/C=C\c1cc(O)ccc1O`, the AC50 is reported as 7.94 µM (active). With `COC(=O)[C@@H]1CC[C@H](C)[C@@H](c2ccc(C)cc2)N1C(=O)c1ccc(/C=N\OC[C@@H](C)[C@H](OCc2ccccc2)C(C)C)cc1` the activity, negative = inhibition was -24.2% [at 11.4 µM]. In the case of `COCCNC(=O)CCn1nc(-c2ccc(Cl)cc2)ccc1=O`, the “activity, negative = inhibition” value is reported as -24.3%. `O=C(NCCCN1CCc2ccccc2C1)C1CCN(S(=O)(=O)N2CCCC2)CC1` was tested, and the “activity, negative = inhibition” value was -27%. For `COc1cc(/C=C(\C#N)C(N)=O)cc(CSc2nc3ccccc3s2)c1O`, the “activity, negative = inhibition” value was -7.23%. With `CN(C)c1ncc2nc(-c3cc(F)cc(F)c3)c(=O)n(CCc3ccccc3)c2n1` the “activity, negative = inhibition” value was 7.62%. `COC(=O)C/C=C\[C@@H](C)[C@@H]1C=C[C@H](OC(C)=O)[C@H](COC(C)=O)O1` was tested, and the activity, negative = inhibition was 14.8% [at 11.4 µM]. Work on `CN(Cc1ccco1)c1cc(-c2cccnc2)ncn1` yielded an activity, negative = inhibition of 2.79% [at 2.29 µM]. Compound `O=C(O)CCSCc1ccccc1` has an activity, negative = inhibition of 24.2% [at 11.4 µM]. `NC[C@H]1O[C@H](n2cnc3c(N)ncnc32)C[C@@H]1O` showed an activity, negative = inhibition of 11.4% [at 11.4 µM]. For `O=C(OC1CCN(c2ccc([N+](=O)[O-])cc2)CC1)c1ccccc1`, the AC50 was 0.631 µM (active). In the case of `CC(=O)c1cc(CC=C(C)C)c(O)cc1O`, the AC50 is reported as 2.51 µM (active). In the case of `O=C(Nc1cccc(NC(=O)N2CCN(c3ccccc3)CC2)c1)N1CCN(c2ccccc2)CC1`, the AC50 is reported as 7.94 µM (active). For `CC1(C)OC(=O)N(Cc2ccco2)C1(C)O` (configuration not stated), the “activity, negative = inhibition” value was -21.2%. For `Cn1cc(-c2nc3cnc(N4CCNCC4)nc3n(CCc3ccccc3)c2=O)c2ccccc21`, the AC50 was 10 µM (active). In the case of `CCCCCn1c(CN2CCN(c3cc(Cl)ccc3C)CC2)nc2c1c(=O)[nH]c(=O)n2C`, the AC50 is reported as 3.55 µM (active). In the case of `Cc1cc2c(cc1C)NC(c1nc3ccccc3[nH]1)C1=C(CC(C)(C)CC1=O)N2` (configuration not stated), the “activity, negative = inhibition” value is reported as -6.82%. For `O=C(COc1ccc2ccccc2c1)NNC(=O)Cc1cccc2ccccc12`, the “activity, negative = inhibition” value was 4.04%. `COC(=O)[C@@H]1O[C@@H](c2c(OC)c(OC)c(C)c(OC)c2OC)[C@H](C)[C@@H](O)[C@@H]1C` was tested, and the activity, negative = inhibition was 14.6% [at 11.4 µM]. With `FC(F)(F)c1nnc2c(Sc3ccc(Cl)cc3)nc3ccccc3n12` the “activity, negative = inhibition” value was -15.9%. `O=C(Oc1ccccc1)N1CCC2(CC1)CN(c1ccccn1)C2` was tested, and the “activity, negative = inhibition” value was -4.7%. With `Cc1ccccc1CNc1ncnc2c1ncn2[C@@H]1O[C@@H](CO)[C@H](O)[C@@H]1O` the “activity, negative = inhibition” value was 5.73%. With `O=C(O)C12CC3(C(=O)O)CC(C(=O)O)(CC(C(=O)O)(C1)C3=O)C2=O` the activity, negative = inhibition was -3.16% [at 11.4 µM]. In the case of `Cc1cc(NC(=O)c2ccccc2Cl)no1`, the “activity, negative = inhibition” value is reported as 9.61%. With `CCOC(=O)/C(=C/Nc1ccccc1)[N+](=O)[O-]` the “activity, negative = inhibition” value was -19.7%. `Cc1cc2nc(CCN(C(=S)NCC(C)C)C3CCCC3)[nH]c2cc1C` was tested, and the AC50 was 7.94 µM (active). In the case of `COc1ccc(-n2c(=O)c(-c3ccc(F)cc3)nc3cnc(N4CCOCC4)nc32)cc1`, the “activity, negative = inhibition” value is reported as 9.27%. With `FC(F)(F)c1nc(N2CCCC2)ncc1-c1nnnn1-c1ccccc1` the AC50 was 6.31 µM (active). `O=c1cc(N2CCC(Cc3ccccc3)CC2)[nH]c(=O)n1C1CCCCC1` was tested, and the AC50 was 12.6 µM (active). For `O=c1c2ccccc2nc(-c2ccc(Br)cc2)n1Cc1ccccc1`, the AC50 was 2.51 µM (active). In the case of `N#Cc1cccc(NC(=O)N2CCCC3(CCN(C(=O)c4cnccn4)CC3)C2)c1`, the “activity, negative = inhibition” value is reported as 3.77%. `O=C(CSc1nnc(SCc2cccc3ccccc23)s1)c1ccc2c(c1)OCO2` was tested, and the AC50 was 4.47 µM (active). Work on `CO[C@@H]1COC(=O)[C@@H](CCSC)NC(=O)C/C=C\[C@@H](C)COC(=O)CCC[C@H]1C` yielded an activity, negative = inhibition of -5.5% [at 11.4 µM].

From PubChem BioAssay AID1851 (National Center for Advancing Translational Sciences (NCATS), 2009)
% is set by controls: 0 for no effect and ±100 for the full control effect.
